These results are taken from PubChem BioAssay (EPA / NIEHS).

Usually AC50 stands for the midpoint of the concentration-response curve, whichever way the signal moves.

Read-out in assay [1]: Interleukin-6 (IL6), IL6 (gene 3569)
In words: BSK_CASM3C_IL6: BioMAP Diversity Plus: CASM3C Assay for Interleukin-6 (IL6) Biomarker Activity for (AID 2283040). The following applies: primary human coronary artery smooth muscle cells; actives raise or lower the signal.

Read-out in assay [2]: Tissue plasminogen activator (tPA), PLAT (gene 5327)
In words: BSK_BE3C_tPA: BioMAP Diversity Plus: BE3C Assay for Tissue plasminogen activator (tPA) Biomarker Activity (AID 2283041).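 For outcome: tPA level quantified by ELISA one day after compound addition.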 The following applies: primary human bronchial epithelial cells; actives raise or lower the signal. An outline of the steps:
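Primary human bronchial epithelial cells in the BE3C system, exposed to compound for 24 h. tPA was quantified by ELISA; DMSO served as baseline, with gain or loss of signal fitted. Cytotoxicity checked in parallel cultures by SRB total-protein staining.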

Read-out in assay [3]: Interleukin-8 (IL8), CXCL8 (gene 3576)
In words: BSK_CASM3C_IL8: BioMAP Diversity Plus: CASM3C Assay for Interleukin-8 (IL8) Biomarker Activity (AID 2283042).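 Note: IL-8 protein level quantified by ELISA.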 The following applies: primary human coronary artery smooth muscle cells; actives raise or lower the signal.

Read-out in assay [4]: Human Leukocyte Antigen - DR isotype (HLADR), HLA-DRA (gene 3122)
In words: BSK_CASM3C_HLADR: BioMAP Diversity Plus: CASM3C Assay for Human Leukocyte Antigen - DR isotype (HLADR) Biomarker Activity (AID 2283043).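 Note: cell-surface HLA-DR protein level quantified by ELISA.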 The following applies: primary human coronary artery smooth muscle cells; actives raise or lower the signal.

Read-out in assay [5]: Macrophage colony-stimulating factor (MCSF), CSF1 (gene 1435)
In words: BSK_CASM3C_MCSF: BioMAP Diversity Plus: CASM3C Assay for Macrophage colony-stimulating factor (MCSF) Biomarker Activity (AID 2283044).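 Note: M-CSF protein amount quantified by ELISA after 24 h exposure.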 The note with it: primary human coronary artery smooth muscle cells; actives raise or lower the signal.

Read-out in assay [6]: Low-density lipoprotein receptor (LDLR), LDLR (gene 3949)
In words: BSK_CASM3C_LDLR: BioMAP Diversity Plus: CASM3C Assay for Low-density lipoprotein receptor (LDLR) Biomarker Activity (AID 2283045).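 Note: LDLR protein level on the cell surface quantified by ELISA.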 The following applies: primary human coronary artery smooth muscle cells; actives raise or lower the signal.

Read-out in assay [7]: Monocyte Chemoattractant Protein-1 (MCP1), CCL2 (gene 6347)
In words: BSK_CASM3C_MCP1: BioMAP Diversity Plus: CASM3C Assay for Monocyte Chemoattractant Protein-1 (MCP1) Biomarker Activity (AID 2283046).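 Note: MCP-1 level quantified by ELISA 24 h after dosing.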 The note with it: primary human coronary artery smooth muscle cells; actives raise or lower the signal.

Assay [8] in a line: BSK_CASM3C_Proliferation: Cell Proliferation Assessment in the BioMAP Diversity Plus: CASM3C Assay (AID 2283047).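 Note: sulforhodamine B total protein stain as relative cell number at 560 nm; sub-confluent cells exposed 48 h before staining; fitted both ways against DMSO so gain or loss of cell number.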 The following applies: primary human coronary artery smooth muscle cells.
Read-out in assay [9]: Monokine induced gamma interferon (MIG), CXCL9 (gene 4283)
In words: BSK_CASM3C_MIG: BioMAP Diversity Plus: CASM3C Assay for Monokine induced gamma interferon (MIG) Biomarker Activity (AID 2283048).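 Note: MIG protein level measured by ELISA.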 The note with it: primary human coronary artery smooth muscle cells; actives raise or lower the signal.

Read-out in assay [10]: serum amyloid A (SAA), SAA1 (gene 6288)
In words: BSK_CASM3C_SAA: BioMAP Diversity Plus: CASM3C Assay for serum amyloid A (SAA) Biomarker Activity (AID 2283049).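 Note: SAA protein level quantified by ELISA.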 The note with it: primary human coronary artery smooth muscle cells; actives raise or lower the signal.

Assay [11] is described as follows: BSK_CASM3C_SRB: Viability Assessment in the BioMAP Diversity Plus: CASM3C Assay (AID 2283050). The note with it: primary human coronary artery smooth muscle cells.
Read-out in assay [12]: Thrombomodulin, THBD (gene 7056)
In words: BSK_CASM3C_Thrombomodulin: BioMAP Diversity Plus: CASM3C Assay for Thrombomodulin Biomarker Activity (AID 2283051).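 Note: thrombomodulin protein level measured by ELISA 24 h after dosing.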 The note with it: primary human coronary artery smooth muscle cells; actives raise or lower the signal.

Read-out in assay [13]: Tissue Factor, F3 (gene 2152)
In words: BSK_CASM3C_TissueFactor: BioMAP Diversity Plus: CASM3C Assay for Tissue Factor Biomarker Activity (AID 2283052).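 Note: cell surface tissue factor protein level read by ELISA.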 The following applies: primary human coronary artery smooth muscle cells; actives raise or lower the signal.

Read-out in assay [14]: Interferon-gamma inducible Protein 10 (IP10), CXCL10 (gene 3627)
In words: BSK_hDFCGF_IP10: BioMAP Diversity Plus: hDFCGF Assay for Interferon-gamma inducible Protein 10 (IP10) Biomarker Activity (AID 2283053). The note with it: primary human foreskin fibroblasts; actives raise or lower the signal. An outline of the steps:
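Primary human foreskin fibroblasts exposed to chemicals for 24 h. IP-10 measured by ELISA; changes fitted bidirectionally against DMSO baseline.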

Read-out in assay [15]: Urokinase-type plasminogen activator receptor (uPAR), PLAUR (gene 5329)
In words: BSK_CASM3C_uPAR: BioMAP Diversity Plus: CASM3C Assay for Urokinase-type plasminogen activator receptor (uPAR) Biomarker Activity (AID 2283054).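 Note: cell-surface uPAR protein level quantified by ELISA.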 The following applies: primary human coronary artery smooth muscle cells; actives raise or lower the signal.

Read-out in assay [16]: Vascular cell adhesion molecule 1 (VCAM1), VCAM1 (gene 7412)
In words: BSK_CASM3C_VCAM1: BioMAP Diversity Plus: CASM3C Assay for Vascular cell adhesion molecule 1 (VCAM1) Biomarker Activity (AID 2283055).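 Note: VCAM-1 protein level quantified by ELISA on the cells.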 The following applies: primary human coronary artery smooth muscle cells; actives raise or lower the signal.

Read-out in assay [17]: Collagen III, COL3A1 (gene 1281)
In words: BSK_hDFCGF_CollagenIII: BioMAP Diversity Plus: hDFCGF Assay for Collagen III Biomarker Activity (AID 2283056). The following applies: primary human foreskin fibroblasts; actives raise or lower the signal. An outline of the steps:
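Human foreskin primary fibroblasts were exposed to test chemicals for 24 h, after which collagen III was quantified by ELISA. Activity was fitted bidirectionally against DMSO as negative control and baseline.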

Read-out in assay [18]: Epidermal growth factor receptor (EGFR), EGFR (gene 1956)
In words: BSK_hDFCGF_EGFR: BioMAP Diversity Plus: hDFCGF Assay for Epidermal growth factor receptor (EGFR) Biomarker Activity (AID 2283057). The following applies: primary human foreskin fibroblasts; actives raise or lower the signal. An outline of the steps: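 Primary human foreskin fibroblasts (hDFCGF system), sampled 24 h after dosing; EGFR quantified by ELISA. Bidirectional fit relative to DMSO baseline; SRB total-protein staining in parallel cultures for cytotoxicity.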

Read-out in assay [19]: Interleukin-8 (IL8), CXCL8 (gene 3576)
In words: BSK_hDFCGF_IL8: BioMAP Diversity Plus: hDFCGF Assay for Interleukin-8 (IL8) Biomarker Activity (AID 2283058). The note with it: primary human foreskin fibroblasts; actives raise or lower the signal. An outline of the steps:
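hDFCGF human dermal fibroblasts; 24 h chemical exposure; IL-8 by ELISA; bidirectional curve fit vs DMSO baseline; gain or loss of signal scored.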

Several values for one entry are separate records, joined by “and”; a condition that tells them apart may be missing. Equal entries are not always repeated. Where a structure was tested more than once in an assay, its records may differ in their call. Activity calls are given as the source filed them. Rule for the calls: active = hit-call score of the fitted dose curve at least 0.9, where 1 is the maximum; inactive = score below 0.9.

Regarding `COc1cc(OC)nc(NC(=O)NS(=O)(=O)Nc2ccccc2C(=O)N(C)C)n1`, the outcome in assay [1], in assay [2], in assay [4], in assay [5], in assay [6] and in assay [7] was inactive. Moreover, the outcome in assay [8], in assay [9], in assay [10], in assay [11], in assay [12] and in assay [13] was inactive. Moreover, the result in assay [14], in assay [15], in assay [16], in [17], in assay [18] and in assay [19] was inactive. Further, in [3], the AC50 is 22.4 nM (active).

`O=C(NCc1ncc(C(F)(F)F)cc1Cl)c1c(Cl)cccc1Cl`: the result in assay [1], in assay [2], in [3], in assay [4], in assay [5] and in [6] was inactive. Also, the result in [7], in [8], in [9], in assay [10], in assay [11] and in [12] was inactive. Also, the result in assay [13], in [14], in assay [15], in assay [16], in assay [17] and in assay [18] was inactive. Moreover, the outcome in assay [19] was inactive.

`Oc1ccc(Cc2ccccc2O)cc1`: the outcome in assay [1], in [2], in assay [3], in assay [4], in assay [5] and in assay [6] was inactive. Moreover, the outcome in assay [7], in assay [8], in [9], in [10], in assay [11] and in assay [12] was inactive. Also, the result in [13], in assay [14], in assay [15], in assay [16], in [17] and in assay [18] was inactive. Further, the outcome in assay [19] was inactive. Also, the AC50 is 10.8 µM (active) in assay [4] and 3.97 µM (active) in [16].

Take `CN(CCO)S(=O)(=O)C(F)(F)C(F)(F)C(F)(F)C(F)(F)C(F)(F)C(F)(F)C(F)(F)C(F)(F)F`: the result in [1], in assay [2], in [3], in assay [4], in [5] and in assay [6] was inactive. Further, the result in assay [7], in assay [8], in assay [9], in assay [10], in assay [11] and in [12] was inactive. Besides, the outcome in [13], in [14], in assay [15], in assay [16], in [17] and in assay [18] was inactive. Also, in [19], the outcome was inactive. For the same compound, the AC50 in assay [9] was 29.3 nM (active).

Take `OCC(F)(F)C(F)(F)C(F)(F)C(F)(F)C(F)(F)C(F)(F)C(F)(F)C(F)(F)C(F)(F)C(F)(F)C(F)(F)F`: the outcome in [1], in [2], in [3], in assay [4], in [5] and in [6] was inactive. Moreover, the result in assay [7], in assay [8], in [9], in [10], in assay [11] and in assay [12] was inactive. Also, the result in [13], in assay [14], in assay [15], in [16], in assay [18] and in assay [19] was inactive. Moreover, the AC50 in assay [17] was 58 nM (active) and 74.1 nM (active).

Consider `C=CC(C)(CCC=C(C)C)OC(C)=O` (configuration not stated), for which the outcome in [1], in assay [3], in [6], in assay [9], in [12] and in [13] was inactive. Further, the outcome in assay [14], in assay [17], in assay [18] and in assay [19] was inactive. The AC50 in assay [2] is 26.3 µM (active); in assay [4] it was 32 µM (active); in [5] it was 35.8 µM (active); in assay [7], 26.6 µM (active); in assay [8] it was 30.6 µM (active); in [10], 28.7 µM (active). Further, the half-maximal activity concentration (AC50) in assay [11] was 32.6 µM (active); in [15], 20 µM (active); in assay [16], 34.6 µM (active).
